Results taken from the OligoGym collection.

The sequences below were run against IREB2 (assay: pooled miR-30 sensor sort-seq; sequence = guide strand). Details: shRNA.
Further: reference of the scale not given here.

| Sequence | sensor-assay potency score (higher = more potent) |
| --- | --- |
| TATTGTAGTTCGATCAACTATA | -0.8 |
| TTATGTGTGAATCTGTGCCGAC | -0.0474 |
| TTCGAAACAATTTCACAGCTTT | 1.18 |
| TAGTATAACATGTTCTTCCTCT | 0.5 |
| TAAAATTCCACAGGTAACCAAA | -1.05 |

The sequences below were run against IRF2 in the same assay as above. Details: shRNA.

| Sequence | sensor-assay potency score (higher = more potent) |
| --- | --- |
| TTTCTTTATGCTTTTATCCTTG | -0.739 |
| TTTGCCTTCAATATTCCTCTTC | 0.432 |
| TTTCCTTTCTTAGAAGGCCGTT | -0.36 |
| TTCAATATTCCTCTTCCGCCAG | -0.844 |
| TTGCTCTCCTCTTTGATGGTGA | -0.593 |
| AATCTCTTGATTCTCAATGTTG | -1.2 |
| TACAACTTGGCAAATGTCTGGC | 0.449 |
| TTCTGCATAGGAAGACACGGGG | -0.312 |
| TATCAGTCGTTTCGCTTTCTGC | -0.797 |
| TCTTGATTCTCAATGTTGCTGT | 0.147 |
| TTTCTGCATAGGAAGACACGGG | -0.335 |

These sequences were tested against IRX2 in the same assay as above. Details: shRNA.

| Sequence | sensor-assay potency score (higher = more potent) |
| --- | --- |
| TTCTTGGGCTCGTAGCCGCCGC | -1.6 |
| TCCTCGTCCTCATCTTCGCTTT | -1.22 |
| ATGGCTAGCATGATCTTCTCGC | -0.31 |
| TCTTTCTTGGGCTCGTAGCCGC | -1 |
| TGTCCTTGCACTCCGAGCCCGA | -0.973 |
| ATCTTCGCTTTTGTTTCTCGGG | -1.09 |
| TTGTCCTTGCACTCCGAGCCCG | -1.01 |
| TACTTGTCCTTGCACTCCGAGC | -1.54 |
| TCTTCGCTTTTGTTTCTCGGGG | -0.791 |
| TTGTCGGGACTCTCGTCCTTGC | -0.88 |
| TTCGCTTTTGTTTCTCGGGGCC | -0.0873 |
| TAGTTTGTGTAGTTGCCGTAGA | 0.0957 |

The sequences below were run against ISLR2 in the same assay as above. Details: shRNA.

| Sequence | sensor-assay potency score (higher = more potent) |
| --- | --- |
| TTGAGCTCTGCGCTCTGGTTGA | -0.693 |
| TTGCGCAGGTCGCTCCACGGAA | -1.26 |
| TTGTCAGGGACTACACGCCGGG | -0.648 |
| TAGCGCACCGAGTGCGTCCCGG | -1.05 |
| TTTGGAACTAAAAACTAGGGGT | 0.382 |
| TTTCCAAAGTCTTCGCTCGTTT | -0.577 |
| TGAGCGTACTTGTCCACGCAGG | -1.13 |
| TTGACGCCTTCCTCTACGCGGG | -1.19 |
| TTGAAAACAACGAAAACAGGAA | -0.395 |
| TTTGTAAGCGCAGTCCGCGAAC | -1.25 |
